Measured values reported in PubChem BioAssay (NCI).
Compounds without any hit were thinned out: in the full panel of roughly 83,000, 20% have a hit.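 The endpoint reported here, percent growth, reads 100 for growth as untreated, 0 for no net growth and -100 for all cells dead.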 Unmarked numbers belong to inactive results. Calls of active or inactive are those of the source. The calls were made as follows: active = growth percent below 10; inactive = the rest.

Assays:
Experiment in all cases: NCI-60 one-dose screen, 48 h (100 = growth as untreated, 0 = no growth, -100 = all killed)
Details in all cases: 10 µM unless noted
HCT-15 colon = system: HCT-15 colon
HT29 colon = system: HT29 colon
SNB-75 CNS = system: SNB-75 CNS
SNB-19 CNS = system: SNB-19 CNS
PC-3 prostate = system: PC-3 prostate
SK-MEL-5 melanoma = system: SK-MEL-5 melanoma
UACC-62 melanoma = system: UACC-62 melanoma
LOX IMVI melanoma = system: LOX IMVI melanoma
SK-MEL-28 melanoma = system: SK-MEL-28 melanoma
U251 CNS = system: U251 CNS

| SMILES | growth (HCT-15 colon) | growth (HT29 colon) | growth (SNB-75 CNS) | growth (SNB-19 CNS) [%] | growth (PC-3 prostate) | growth (SK-MEL-5 melanoma) | growth (UACC-62 melanoma) | growth (LOX IMVI melanoma) | growth (SK-MEL-28 melanoma) | growth (U251 CNS) |
| --- | --- | --- | --- | --- | --- | --- | --- | --- | --- | --- |
| Cc1nccc2c3ccc(OCc4cn(-c5ccc(Cl)cc5)nn4)cc3n(CCCc3ccccc3)c12 | 45.7% | 11.1% | -45.1% (active) | 63 | 16.3% | 68.3% | -62% (active) | 0.291% (active) | -34.3% (active) |  |
| COc1ccc(-c2cnc(N)nc2-c2ccc(OC)cc2O)cc1 | 101% | 85.6% | 91.5% | 99.6 | 92% | 104% | 93.4% | 86.1% | 104% |  |
| CNC(=O)Nc1ccc(-c2nc(N3CCOCC3)nc3c2cnn3C2CCOCC2)cc1 | 8.73% (active) | 6.44% (active) | -37.9% (active) |  | 6.22% (active) | -47.7% (active) | -39.6% (active) | 4.58% (active) | -14.1% (active) | 4.14% (active) |
| O=C1/C(=C/c2ccc(O)cc2)COc2ccc(-c3ccccc3)cc21 | 48.1% | 27.1% | 90.4% | 109 | 60% | 81.7% | 88.4% | 53.9% | 117% |  |
| NC(=O)c1ccc[n+](CC(=O)N2CCN(c3cc4c(cc3F)c(=O)c(C(=O)O)cn4C3CC3)CC2)c1 | 81.8% | 99.3% | 88.2% | 92.6 | 88.9% | 93.7% | 59.2% | 43% | 75.8% |  |
| Cc1cccc(Oc2ccc(Nc3ncnc4ccc(NC(=O)CNCCO)cc34)cc2Cl)c1 | 62.6% | 38.4% | 77.1% | 65.6 |  | 77.6% | 97.6% | 14.6% | 68.8% |  |
| CC(=O)OC1CCC2(C)C(CCC3C4CC=C(C(C)=O)C4(C)OC(=O)CC32)C1 (centres undefined) | 5.27% (active) | -59.4% (active) | 95% | 94.6 | 73.2% | 54.7% | 37.8% | -19.9% (active) | 4.51% (active) |  |
| Fc1ccc(C2CC(c3cccc(Nc4ccncc4)c3)=NN2c2ccc(Cl)cc2)cc1 (centres undefined) | 3.49% (active) | 2.11% (active) | 78.4% | 87.5 | 49.4% | 82.8% |  | -67.1% (active) | 53.4% |  |
| Cc1cccc(C)c1-c1cc(Cc2ccc(Cl)cc2)c(=O)[nH]n1 | 107% | 105% | 90.5% | 80.9 | 97.2% | 98.8% | 93.7% | 93.4% | 108% |  |
| O=C(Nc1sc2c(c1C(=O)O)CCCC2)c1cccc(C(F)(F)F)c1 | 89.3% | 97.7% | 104% | 100 | 90.8% | 81.2% | 77.5% | 102% | 94.4% |  |
| CCC(C)C(N)C(=O)NNc1n[nH]c(=S)n1N (centres undefined) | 103% | 107% | 99.6% | 97.7 |  | 100% | 101% | 101% | 107% |  |
| COc1cc(C2CC(c3cccc(Nc4ccncc4)c3)=NN2c2ccccc2)cc(OC)c1OC (centres undefined) | 28.2% | 1.04% (active) | 44.2% | 68.1 | 30.2% | -52.5% (active) | 96.2% | 33.8% | 5.22% (active) |  |
| CC1=CC[C@@H]2CC[C@]3(C)[C@H](CC[C@@H]4[C@@]5(C)CCCNC(C)(C)[C@@H]5CC[C@]43C)[C@H]2[C@@H]1C | -57.8% (active) | -55.2% (active) | 76.5% | 18.1 | 27.7% | 89.9% | 92.4% | -100% (active) | 63.7% |  |
